Source: PubChem BioAssay (NCI)
This is part of a sample that, as a whole, favours compounds with a hit. Of some 83,000 tested, about 20% had one in any assay.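 Treatment: one concentration, 48 hours, 96-well format. Scoring: percent growth, with anything below 10 considered active.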 A number with no mark means an inactive call. Calls of active or inactive are those of the source.

How the values were obtained:
Experiment in all cases: NCI-60 one-dose screen, 48 h (100 = growth as untreated, 0 = no growth, -100 = all killed)
Conditions in all cases: 10 µM unless noted
NCI-H23 lung = system: NCI-H23 lung
NCI-H226 lung = system: NCI-H226 lung
NCI-H322M lung = system: NCI-H322M lung
HOP-62 NSCLC = system: HOP-62 NSCLC
NCI-H460 lung = system: NCI-H460 lung
HOP-92 NSCLC = system: HOP-92 NSCLC
NCI-H522 lung = system: NCI-H522 lung
A549/ATCC NSCLC = system: A549/ATCC NSCLC
786-0 renal = system: 786-0 renal
COLO 205 colon = system: COLO 205 colon
DU-145 prostate = system: DU-145 prostate
MALME-3M melanoma = system: MALME-3M melanoma
MDA-MB-231 breast = system: MDA-MB-231 breast
RXF 393 renal = system: RXF 393 renal
SF-268 CNS = system: SF-268 CNS
SF-295 CNS = system: SF-295 CNS
SF-539 CNS = system: SF-539 CNS
UACC-257 melanoma = system: UACC-257 melanoma
M14 melanoma = system: M14 melanoma

CC(=O)O[C@H]1C(=O)[C@@]2(C)[C@H]([C@H](OC(=O)c3ccccc3)[C@]3(O)C[C@H](OC(=O)[C@H](OC(=O)CCC(=O)OC4CCC(S/N=C(N)/N=C(\N)N(C)C)CC4)[C@@H](NC(=O)c4ccccc4)c4ccccc4)C(C)=C1C3(C)C)[C@]1(OC(C)=O)CO[C@@H]1C[C@@H]2O (some centres not stated)
growth (NCI-H23 lung): 39.3%
growth (NCI-H226 lung): 75.6%
growth (NCI-H322M lung): 17.8%
growth (HOP-62 NSCLC): 29.7%
growth (NCI-H460 lung): 7.58% (active)
growth (HOP-92 NSCLC): 54.9%
growth (NCI-H522 lung): -25.7% (active)
growth (A549/ATCC NSCLC): 28.5%
growth (786-0 renal): 33.3%
growth (COLO 205 colon): -8.92% (active)
growth (DU-145 prostate): 0.0949% (active)
growth (MALME-3M melanoma): 66.8%
growth (MDA-MB-231 breast): 22.8%
growth (RXF 393 renal): 10.6%
growth (SF-268 CNS): 38.1%
growth (SF-295 CNS): -10.5% (active)
growth (SF-539 CNS): -19.7% (active)
growth (UACC-257 melanoma): 58%
growth (M14 melanoma): 30.1%

CC(=O)OC[C@H]1O[C@H](OC(C)=O)[C@H](NC(=O)/C=C/CCl)[C@@H](OC(C)=O)[C@@H]1OC(C)=O
growth (NCI-H23 lung): 75.4%
growth (NCI-H226 lung): 109%
growth (NCI-H322M lung): 84.5%
growth (HOP-62 NSCLC): 96.1%
growth (NCI-H460 lung): 96.6%
growth (HOP-92 NSCLC): 76.6%
growth (NCI-H522 lung): -64% (active)
growth (A549/ATCC NSCLC): 87.6%
growth (786-0 renal): 68%
growth (COLO 205 colon): 74.9%
growth (DU-145 prostate): 93.2%
growth (MALME-3M melanoma): 83.2%
growth (MDA-MB-231 breast): 46.3%
growth (RXF 393 renal): 75.2%
growth (SF-268 CNS): 89.3%
growth (SF-295 CNS): 87.5%
growth (SF-539 CNS): 65.6%
growth (UACC-257 melanoma): 64%
growth (M14 melanoma): 87.5%

COc1cc2c(cc1O)CC[C@@H]1[C@@H]2CC[C@]2(C)[C@@H](OCCN(C)C)CC[C@@H]12
growth (NCI-H23 lung): 42.3%
growth (NCI-H226 lung): 76.5%
growth (NCI-H322M lung): 51.3%
growth (HOP-62 NSCLC): 59.9%
growth (NCI-H460 lung): 39.6%
growth (HOP-92 NSCLC): 48.6%
growth (NCI-H522 lung): 18.4%
growth (A549/ATCC NSCLC): 66.5%
growth (786-0 renal): 57.9%
growth (COLO 205 colon): 58.8%
growth (DU-145 prostate): 12.8%
growth (MALME-3M melanoma): 16.7%
growth (MDA-MB-231 breast): 16.2%
growth (RXF 393 renal): 52.4%
growth (SF-268 CNS): 56.2%
growth (SF-295 CNS): -4.56% (active)
growth (SF-539 CNS): 4.14% (active)
growth (UACC-257 melanoma): -18.2% (active)
growth (M14 melanoma): 0.0496% (active)

COc1cc(-c2nn(-c3ccc(C)cc3)cc2C(=O)O)ccc1O
growth (NCI-H23 lung): 89.1%
growth (NCI-H226 lung): 102%
growth (NCI-H322M lung): 96.7%
growth (HOP-62 NSCLC): 88.2%
growth (NCI-H460 lung): 104%
growth (HOP-92 NSCLC): 97.7%
growth (NCI-H522 lung): 79.5%
growth (A549/ATCC NSCLC): 107%
growth (786-0 renal): 101%
growth (COLO 205 colon): 112%
growth (DU-145 prostate): 109%
growth (MALME-3M melanoma): 90%
growth (MDA-MB-231 breast): 91.7%
growth (RXF 393 renal): 125%
growth (SF-268 CNS): 90.4%
growth (SF-295 CNS): 97.9%
growth (SF-539 CNS): 101%
growth (UACC-257 melanoma): 105%
growth (M14 melanoma): 96.8%

CCC#CC[C@H](O)C/C=C1/C(=O)C=C[C@@H]1C/C=C\CCCC(=O)OC
growth (NCI-H23 lung): -13.4% (active)
growth (NCI-H226 lung): -62.8% (active)
growth (NCI-H322M lung): 48.1%
growth (HOP-62 NSCLC): -8.26% (active)
growth (NCI-H460 lung): -34.6% (active)
growth (HOP-92 NSCLC): 35.8%
growth (NCI-H522 lung): -90.1% (active)
growth (A549/ATCC NSCLC): 32.6%
growth (786-0 renal): -28.3% (active)
growth (COLO 205 colon): -23% (active)
growth (DU-145 prostate): 23%
growth (MALME-3M melanoma): 23.4%
growth (MDA-MB-231 breast): 12.7%
growth (RXF 393 renal): -74.1% (active)
growth (SF-268 CNS): 23.8%
growth (SF-295 CNS): -25.6% (active)
growth (SF-539 CNS): -5.91% (active)
growth (UACC-257 melanoma): -6.54% (active)
growth (M14 melanoma): 5.13% (active)

CN(C)c1ccc(N=Nc2ccc(Br)cn2)c(O)c1
growth (NCI-H23 lung): 19.3%
growth (NCI-H226 lung): 7.29% (active)
growth (NCI-H322M lung): 21.1%
growth (HOP-62 NSCLC): 18.5%
growth (NCI-H460 lung): 3.96% (active)
growth (HOP-92 NSCLC): 50.3%
growth (NCI-H522 lung): 14.4%
growth (A549/ATCC NSCLC): 10.3%
growth (786-0 renal): 20.5%
growth (COLO 205 colon): 7.48% (active)
growth (DU-145 prostate): 24.7%
growth (MALME-3M melanoma): 17.8%
growth (MDA-MB-231 breast): 34.1%
growth (RXF 393 renal): 55.5%
growth (SF-268 CNS): 16.8%
growth (SF-295 CNS): 17.4%
growth (SF-539 CNS): -10.2% (active)
growth (UACC-257 melanoma): -11.5% (active)
growth (M14 melanoma): -1.74% (active)

COc1ccc2c(c1)CC/C(=C\c1cncc(Br)c1)C2=O
growth (NCI-H23 lung): 92.7%
growth (NCI-H226 lung): 111%
growth (NCI-H322M lung): 106%
growth (HOP-62 NSCLC): 90%
growth (NCI-H460 lung): 103%
growth (HOP-92 NSCLC): 84.4%
growth (NCI-H522 lung): 55.7%
growth (A549/ATCC NSCLC): 95.3%
growth (786-0 renal): 92.7%
growth (COLO 205 colon): 106%
growth (DU-145 prostate): 102%
growth (MALME-3M melanoma): 106%
growth (MDA-MB-231 breast): 94.5%
growth (RXF 393 renal): 98.4%
growth (SF-268 CNS): 97.1%
growth (SF-295 CNS): 94.5%
growth (SF-539 CNS): 93.2%
growth (UACC-257 melanoma): 112%
growth (M14 melanoma): 92.9%

CCc1nc(N)nc(N)c1C#CC(C)c1cc(-c2ccnc(C)c2)c2oc(C)nc2c1 (configuration not stated)
growth (NCI-H23 lung): 5.82% (active)
growth (NCI-H226 lung): 44.7%
growth (NCI-H322M lung): 25.3%
growth (HOP-62 NSCLC): -2.79% (active)
growth (NCI-H460 lung): 2.7% (active)
growth (HOP-92 NSCLC): -0.67% (active)
growth (NCI-H522 lung): 18.2%
growth (A549/ATCC NSCLC): 3.87% (active)
growth (786-0 renal): 6.31% (active)
growth (COLO 205 colon): 0.792% (active)
growth (DU-145 prostate): 8.31% (active)
growth (MALME-3M melanoma): 36.7%
growth (MDA-MB-231 breast): 25.6%
growth (RXF 393 renal): -5.33% (active)
growth (SF-268 CNS): 1.29% (active)
growth (SF-295 CNS): 5.73% (active)
growth (SF-539 CNS): -27.3% (active)
growth (UACC-257 melanoma): 30.9%
growth (M14 melanoma): -9.02% (active)
